The source made the active and inactive calls. A call without a number means that no potency is given here. Calls follow the shape of the dose curve; as a rule, active = well fitted inhibition curve with a large enough effect; inconclusive = small, poorly fitted or top-dose-only effect; inactive = no such curve, though single readings can be large or run the other way.
Assay: qHTS assay for measurement of the activity of small molecule inhibitors on Zika virus induced Caspase-3 activity in human astrocytoma cells (AID 1224859)
Conditions: SNB-19 ZIKV-induced caspase-3/7, luminescence, 6 h; series mostly up to 45.7 µM
Summary of the method: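 In SNB-19 cells plated at 250 cells/well and grown 16-20 h, compounds were applied 1 h before ZIKV (2 FFU/cell). Six hours later caspase-3/7 luminescence was recorded.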
In the case of `Cc1nc2n(c(=O)c1CCN1CCC(c3noc4cc(F)ccc34)CC1)CCCC2`, the Potency was “inactive”. With `COC(=O)C1=C(C)NC(C)=C(C(=O)OC(C)C)C1c1cccc2nonc12` (stereo not given) the Potency was “inactive”. In the case of `CCCCCCCCOc1ccccc1C(=O)Nc1ccc(C(=O)OCC[N+](C)(CC)CC)cc1`, the Potency was “inactive”. With `CS(=O)(=O)OCCCCOS(C)(=O)=O` the Potency was “inactive”. For `Nc1ccc(S(N)(=O)=O)cc1`, the Potency was “inactive”. For `O=C1NC(=O)C(c2ccccc2[N+](=O)[O-])=C1Nc1ccc(O)c(Cl)c1`, the Potency was “inactive”. For `COC(=O)C1=C(C)NC(C)=C(C(=O)OCCCN2CCC(c3ccccc3)(c3ccccc3)CC2)C1c1cccc([N+](=O)[O-])c1` (stereo not given), the Potency was “inactive”. In the case of `OC(CN1CCN(c2cccc(Cl)c2)CC1)C(c1ccccc1)c1ccccc1` (stereo not given), the Potency was “inactive”. In the case of `COc1cc2c(N3CCN(C(=O)Nc4ccc(OC(C)C)cc4)CC3)ncnc2cc1OCCCN1CCCCC1`, the Potency was “inactive”. For `CC(=O)NC[C@H]1CN(c2ccc(N3CCOCC3)c(F)c2)C(=O)O1`, the Potency was “inactive”.
